Results as given in PubChem BioAssay (EPA / NIEHS).
Results filed as inconclusive are left out. Active and inactive are the calls of the source. How the source made its calls, unless noted: active means hit-call score of the fitted dose curve at least 0.9, where 1 is the maximum; inactive means score below 0.9.

What was measured:
[1] = UKN2_HCS_IMR90_neural_migration: University of Konstanz (UKN) Leist Lab Neural Crest Cell Migration Assay in human induced IMR90 Pluripotent Stem Cells (UKN2) (AID 2284204); conditions: actives raise or lower the signal
Procedure, shortened: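 iPSC-derived IMR90 neural crest cells on PLO/laminin/fibronectin were seeded around silicone stoppers; after stopper removal, migration in N2-S medium with EGF and FGF ran 24 h before 24 h chemical exposure. Calcein-AM/Hoechst high-content imaging; bidirectional fit versus DMSO.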

[2] = UKN4_HCS_LUHMES_neurite_outgrowth: University of Konstanz (UKN) Leist Lab Neurite Outgrowth Assay in human LUHMES cells (UKN4) (AID 2284206); conditions: actives raise or lower the signal
Procedure, shortened: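 Human LUHMES neuronal precursors, differentiated 2 days then replated without cAMP and GDNF, exposed to compounds for 24 h. Neurite area imaged by high-content microscopy after calcein-AM live staining; Hoechst H-33342 for viability; bidirectional fit versus DMSO.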

[3] = IUF_NPC1b_proliferation_BrdU_72hr: Leibniz Research Institute for Environmental Medicine (IUF) 72-hour Neural Progenitor Cell Bromodeoxyuridine (BrdU) Proliferation Assay (NPC1b) (AID 2284207)
Procedure, shortened: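 hNPC spheres (primary, GW 16-19 fetal cortex), single sphere/well, EGF+FGF medium; 72 h compound, no renewal; BrdU pulse last 16 h; luminescent ELISA; activity vs DMSO baseline; growth-factor withdrawal as positive control.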

[4] = IUF_NPC1a_proliferation_area_72hr: Leibniz Research Institute for Environmental Medicine (IUF) 72-hour Neural Progenitor Cell Proliferation Area Assay (NPC1a) (AID 2284208)
Procedure, shortened: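 hNPC spheres (human fetal cortex, GW 16-19), one per poly-Hema U-bottom well; EGF+FGF medium; dosed day 0, no re-dosing; 72 h, 37C, 5% CO2; phase-contrast sphere area; DMSO = baseline; minus-GF = positive ctrl.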

[5] = IUF_NPC1_viability_72hr: Viability Assessment at 72 hours in the Leibniz Research Institute for Environmental Medicine (IUF) Neural Progenitor Cell Proliferation Assay (NPC1) (AID 2284209)
Procedure, shortened: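 Single spheres (0.25-0.35 mm) of human fetal cortex-derived neural progenitor cells were grown in proliferation medium with EGF and FGF at 37C and 5% CO2. They were exposed for 72 h without renewal, and viability was read by alamar blue resorufin fluorescence.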

[6] = CCTE_Mundy_HCI_Cortical_Synap_Neur_Matur_NeuriteSpotCountPerNeuriteLength: CCTE's Synaptogenesis and Neurite Maturation Assay in rat cortical cells for Neurite Spot Count per Neurite Length, Mundy Lab (AID 2284210)
Procedure, shortened: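 Rat primary cortical cultures, glia arrested with AraC at DIV 5, were dosed with media change at DIV 7 and fixed at DIV 12. Synaptophysin puncta per MAP2-labelled neurite length were quantified by high-content imaging versus DMSO.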

[7] = CCTE_Mundy_HCI_Cortical_NOG_NeuriteLength: CCTE's Neurite Outgrowth Assay in rat cortical cells for Neurite Length, Mundy Lab (AID 2284213);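 further: neurites imaged about 48 to 50 h after chemical exposure began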
Procedure, shortened: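 Neurite length was read by high-content imaging of βIII-tubulin-labelled neurites in rat primary cortical cultures. Activity was fitted relative to DMSO.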

[8] = CCTE_Mundy_HCI_Cortical_Synap_Neur_Matur_NeuriteSpotCountPerNeuron: CCTE's Synaptogenesis and Neurite Maturation Assay in rat cortical cells for Neurite Spot Count per Neuron Count, Mundy Lab (AID 2284215)
Procedure, shortened: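 Read-out: neurite-associated synaptophysin puncta per neuron, imaged by high-content analysis after MAP2, synaptophysin and Hoechst staining. Rat primary cortical cultures, dosed DIV 7 through DIV 12; DMSO served as baseline.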

[9] = CCTE_Mundy_HCI_Cortical_Synap_Neur_Matur_SynapseCount: CCTE's Synaptogenesis and Neurite Maturation Assay in rat cortical cells for Synapse Count, Mundy Lab (AID 2284218)
Procedure, shortened: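 Rat primary cortical cultures, AraC at DIV 5, chemical dosing DIV 7 to DIV 12 (288.33 h). Fixed cells stained for MAP2, synaptophysin and Hoechst; synapses per neuron counted by high-content imaging, loss of signal versus DMSO.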

[10] = CCTE_Mundy_HCI_hN2_NOG_NeuriteCount: CCTE's Neurite Outgrowth Assay in human hN2 cells for Neurite Count, Mundy Lab (AID 2284219; active means hit-call score of the fitted dose curve at least 0.9, where 1 is the maximum)
Procedure, shortened: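 In this morphology assay, hNP1-derived neurons received test chemical 2 h post-plating and were fixed two days later in warm paraformaldehyde/sucrose containing Hoechst 33342. Neurites, labelled by rabbit anti-βIII-tubulin (1:800) and Alexa Fluor-488 (1:500), were counted automatically.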

[11] = CCTE_Mundy_HCI_hN2_NOG_NeuriteLength: CCTE's Neurite Outgrowth Assay in human hN2 cells for Neurite Length, Mundy Lab (AID 2284220; active means hit-call score of the fitted dose curve at least 0.9, where 1 is the maximum)
Procedure, shortened: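 Using βIII-tubulin immunofluorescence and Hoechst nuclear counterstain, this component quantifies neurite length in hNP1-derived neurons.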

[12] = CCTE_Mundy_HCI_hN2_NOG_NeuronCount: CCTE's Neurite Outgrowth Assay in human hN2 cells for Neuron Count, Mundy Lab (AID 2284221; active means hit-call score of the fitted dose curve at least 0.9, where 1 is the maximum)
Procedure, shortened: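 Read-out is the number of betaIII-tubulin-positive neurons imaged by automated high-content analysis, with DMSO as negative control.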

[13] = UKN4_HCS_LUHMES_cell_viability: Viability Assessment in the University of Konstanz (UKN) Leist Lab Neurite Outgrowth Assay in human LUHMES cells (UKN4) (AID 2284232)
Procedure, shortened: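 LUHMES precursors differentiated 2 days, replated at 30000 cells/well without cAMP/GDNF, then compound-treated 24 h. Viability from Hoechst H-33342 and calcein-AM live staining (30 min) by high-content fluorescence imaging; bidirectional fit versus DMSO.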

[14] = UKN2_HCS_IMR90_cell_viability: Viability Assessment in the University of Konstanz (UKN) Leist Lab Neural Crest Cell Migration Assay in human induced IMR90 Pluripotent Stem Cells (UKN2) (AID 2284233);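 further: viability of neural crest cells differentiated from IMR90 iPSC measured by calcein-AM fluorescence imaging; cells exposed to compound for 24 h after a 24 h migration phase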
Procedure, shortened: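 iPSC-derived (IMR90) neural crest cells seeded around silicone stoppers on PLO/laminin/fibronectin; after 24 h migration in N2-S with EGF/FGF, chemical added for 24 h. Calcein-AM/Hoechst stained 30 min, high-content imaged; bidirectional fit versus DMSO.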

[15] = CCTE_Mundy_HCI_Cortical_NOG_NeuronCount: CCTE's Neurite Outgrowth Assay in rat cortical cells for Neuron Count, Mundy Lab (AID 2284236; active means hit-call score of the fitted dose curve at least 0.9, where 1 is the maximum;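 further: neurons counted by imaging betaIII-tubulin and Hoechst stained cortical cells; cells exposed to compound for about 48 hours before fixation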)
Procedure, shortened: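 Read-out: neuron number by high-content imaging of betaIII-tubulin (Alexa Fluor-488) and Hoechst-labelled rat primary cortical cells.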

[16] = CCTE_Mundy_HCI_hNP1_Casp3_7: CCTE's Caspase-Glo 3/7 Assay in human neuroprogenitor cells for Apoptosis, Mundy Lab (AID 2284240)
Procedure, shortened: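 Neuroepithelial-lineage stem cells from WA09 embryonic cells were treated with chemicals after 40–44 h of culture. Twenty-four hours later, caspase-3/7 activation was detected luminescently after a 30 min room-temperature reagent step, with DMSO as baseline.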

[17] = CCTE_Mundy_HCI_Cortical_Synap_Neur_Matur_NeuronCount: CCTE's Synaptogenesis and Neurite Maturation Assay in rat cortical cells for Neuron Count, Mundy Lab (AID 2284242; active means hit-call score of the fitted dose curve at least 0.9, where 1 is the maximum)
Procedure, shortened: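 Rat primary cortical cells, AraC added at DIV 5, dosed with media change from DIV 7 to DIV 12. Fixed, Hoechst-stained and immunolabelled for MAP2 and synaptophysin; neuron number counted by high-content imaging, loss fitted versus DMSO.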

[18] = IUF_NPC2c_oligodendrocyte_migration_120hr: Leibniz Research Institute for Environmental Medicine (IUF) 120-hour Neural Progenitor Cell Migration Assay for Oligodendrocyte Migration (NPC2c) (AID 2284297);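 further: O4-positive oligodendrocyte migration distance divided by radial glia migration distance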
Procedure, shortened: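 hNPC spheres (GW 16-19 cortex), PDL/laminin, DMEM/F12 3:1 + 1% N2, 37C. Dosing day 0–5, half feed day 3, DMSO ≤0.1%. Fixed 120 h; O4 ICC + Hoechst, HCI. Readout: mean oligodendrocyte distance from sphere edge / radial glia distance.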

[19] = IUF_NPC2a_radial_glia_migration_120hr: Leibniz Research Institute for Environmental Medicine (IUF) 120-hour Neural Progenitor Cell Migration Assay for Radial Glia Migration (NPC2a) (AID 2284298)
Procedure, shortened: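 Hoechst-stained nuclei imaged at 120 h; algorithm maps sphere core by densest nuclei, sets migration edge at density threshold, gives radial glia migration distance (um) per well vs DMSO. hNPC spheres (0.3 mm), PDL/laminin, DMEM/F12 3:1 + 1% N2.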

[20] = IUF_NPC2a_radial_glia_migration_72hr: Leibniz Research Institute for Environmental Medicine (IUF) 72-hour Neural Progenitor Cell Migration Assay for Radial Glia Migration (NPC2a) (AID 2284299)
Procedure, shortened: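 Human fetal neural progenitor spheres (0.3 mm) plated on poly-D-lysine/laminin in N2 differentiation medium and exposed from day 0 at 7 concentrations; radial glia migration distance from sphere edge measured at 72 h on brightfield images, mean of four directions, vs DMSO.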

[21] = IUF_NPC3_neuronal_differentiation_120hr: Leibniz Research Institute for Environmental Medicine (IUF) 120-hour Neuronal Differentiation Assay (NPC3) (AID 2284301)
Procedure, shortened: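 Primary human fetal neural progenitor spheres (GW 16-19, 0.3 mm) plated on poly-D-lysine/laminin in N2 medium, exposed from day 0 for 120 h with half-medium refresh at day 3. TUBB3+ cells as percent of Hoechst nuclei in migration area; DMSO baseline.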

[22] = IUF_NPC4_neurite_length_120hr: Leibniz Research Institute for Environmental Medicine (IUF) 120-hour Neuronal Morphology Assay for Neurite Length (NPC4) (AID 2284302)
Procedure, shortened: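 Human fetal cortex (GW 16-19) neural progenitor spheres, 0.3 mm, were plated on poly-D-lysine/laminin in N2 differentiation medium and exposed from day 0 for 120 h, half-feeding at day 3. Mean TUBB3+ neurite length (µm) came from skeletonized images, relative to DMSO.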

[23] = IUF_NPC5_oligodendrocyte_differentiation_120hr: Leibniz Research Institute for Environmental Medicine (IUF) 120-hour Oligodendrocyte Differentiation Assay (NPC5) (AID 2284304; active means hit-call score of the fitted dose curve at least 0.9, where 1 is the maximum;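 further: primary human fetal neural progenitor spheres plated to migrate and differentiate; share of O4-positive cells among Hoechst nuclei found by CNN image analysis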)
Procedure, shortened: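 hNPC spheres, fetal cortex GW 16-19; PDL/laminin, DMEM:F12 3:1 + 1% N2, 37C/5% CO2; 7 concentrations + solvent control, 5 d exposure, half-change day 3. Readout: %O4+ of Hoechst+ nuclei in migration area, CNN classification; DMSO baseline.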

[24] = IUF_NPC2-5_cytotoxicity_72hr: Cytotoxicity Assessment at 72 hours in the Leibniz Research Institute for Environmental Medicine (IUF) Neural Progenitor Cell Migration and Differentiation Assay for Cytotoxicity (NPC2-5) (AID 2284306; active means hit-call score of the fitted dose curve at least 0.9, where 1 is the maximum;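 further: LDH release into supernatant measured by resorufin fluorescence marking membrane damage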)
Procedure, shortened: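 Human fetal (GW 16-19) neural progenitor spheres, 0.3 mm, plated on poly-D-lysine/laminin in N2 differentiation medium and exposed from day 0 to 7 concentrations plus solvent control (DMSO ≤0.1%). LDH-dependent resazurin-to-resorufin fluorescence in supernatant at 72 h.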

[25] = IUF_NPC2-5_cytotoxicity_120hr: Cytotoxicity Assessment at 120 hours in the Leibniz Research Institute for Environmental Medicine (IUF) Neural Progenitor Cell Migration and Differentiation Assay (NPC2-5) (AID 2284307; active means hit-call score of the fitted dose curve at least 0.9, where 1 is the maximum;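 further: LDH released into supernatant as membrane damage marker via resorufin fluorescence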)
Procedure, shortened: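 hNPC spheres on PDL/laminin, N2 medium, 37C; 7 concs + solvent control, DMSO ≤0.1%; 5-day exposure, half medium changed day 3. LDH in supernatant at 120 h, resazurin→resorufin fluorescence, gain-of-signal.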

[26] = IUF_NPC2-5_cell_number_120hr: Cell Number Assessment at 120 hours in the Leibniz Research Institute for Environmental Medicine (IUF) Neural Progenitor Cell Migration and Differentiation Assay (NPC2-5) (AID 2284308);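 further: count of Hoechst-stained nuclei in migration zone around plated human neural progenitor spheres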
Procedure, shortened: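 Hoechst-stained nuclei within the migration area were counted by automated high content imaging after 120 h. Single hNPC spheres differentiated on poly-D-lysine/laminin in DMEM/F12 (3:1) with 1% N2, compound present throughout, DMSO ≤0.1%.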

[27] = IUF_NPC2-5_viability_120hr: Viability Assessment at 120 hours in the Leibniz Research Institute for Environmental Medicine (IUF) Neural Progenitor Cell Migration and Differentiation Assay (NPC2-5) (AID 2284312)
Procedure, shortened: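 Human fetal (GW 16-19) neural progenitor spheres of 0.3 mm were plated on poly-D-lysine/laminin in N2 differentiation medium and exposed from day 0 for 120 h, with half-medium refresh at day 3. Viability was read as alamar blue resazurin-to-resorufin fluorescence against DMSO.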

[28] = IUF_NPC1_cytotoxicity_72hr: Cytotoxicity Assessment at 72 hours in the Leibniz Research Institute for Environmental Medicine (IUF) Neural Progenitor Cell Proliferation Assay (NPC1) (AID 2284332; active means hit-call score of the fitted dose curve at least 0.9, where 1 is the maximum;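 further: rising LDH signal means more cytotoxicity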)
Procedure, shortened: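 Human fetal neural progenitor spheres (0.3 mm) in EGF/FGF proliferation medium, 37C, exposed 72 h without renewal. LDH release in supernatant read by resorufin fluorescence; gain of signal scored relative to dynamic range.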

C[C@@H]1C[C@H]2[C@@H]3CCC4=CC(=O)C=C[C@]4(C)[C@@]3(F)[C@@H](O)C[C@]2(C)[C@@]1(O)C(=O)CO
outcome [1]: inactive
outcome [2]: inactive
AC50 [3]: 90.1 nM (active)
outcome [4]: inactive
outcome [5]: inactive
outcome [6]: inactive
AC50 [7]: 21100 nM (active)
outcome [8]: inactive
outcome [9]: inactive
outcome [10]: inactive
outcome [11]: inactive
outcome [12]: inactive
outcome [13]: inactive
outcome [14]: inactive
outcome [15]: inactive
outcome [16]: inactive
outcome [17]: inactive
outcome [18]: inactive
outcome [19]: inactive
outcome [20]: inactive
outcome [21]: inactive
outcome [22]: inactive
outcome [23]: inactive
outcome [24]: inactive
AC50 [25]: 24 nM (active)
outcome [26]: inactive
outcome [27]: inactive
outcome [28]: inactive
